The results in this text go back to PubChem BioAssay AID411 (National Center for Advancing Translational Sciences (NCATS), 2006).

Screen size: about 72,000 compounds; about 1,600 (2.2%) were called active. Only a selection was taken, and actives are over-represented in it overall. A number with no mark means an inactive call. Calls come from the whole dose curve; as a rule, active = well fitted inhibition curve with a large enough effect; inconclusive = small, poorly fitted or top-dose-only effect; inactive = flat fitted curve, though single readings scatter.
% is set by controls: 0 for no effect and ±100 for the full control effect; potency is the fitted concentration of half-maximal effect.

Luciferin 4-monooxygenase (Photinus pyralis), sequence (P08659 whole entry, looked up): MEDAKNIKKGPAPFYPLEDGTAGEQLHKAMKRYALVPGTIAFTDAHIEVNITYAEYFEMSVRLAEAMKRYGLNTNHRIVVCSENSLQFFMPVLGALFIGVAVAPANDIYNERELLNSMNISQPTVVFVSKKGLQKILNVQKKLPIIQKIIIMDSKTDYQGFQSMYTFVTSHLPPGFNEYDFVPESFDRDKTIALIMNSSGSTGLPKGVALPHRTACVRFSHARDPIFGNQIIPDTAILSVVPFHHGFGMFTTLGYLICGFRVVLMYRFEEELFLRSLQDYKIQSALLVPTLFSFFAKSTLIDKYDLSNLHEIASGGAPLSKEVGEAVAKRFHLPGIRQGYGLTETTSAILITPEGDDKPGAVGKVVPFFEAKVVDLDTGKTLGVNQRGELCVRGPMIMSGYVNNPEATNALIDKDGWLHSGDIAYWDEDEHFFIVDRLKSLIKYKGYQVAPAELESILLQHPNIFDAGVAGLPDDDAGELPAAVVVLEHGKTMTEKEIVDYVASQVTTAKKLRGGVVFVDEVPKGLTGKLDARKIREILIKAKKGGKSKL

In this experiment the target is Luciferin 4-monooxygenase (Photinus pyralis) (UniProt P08659). The experiment is described as follows: qHTS Assay for Inhibitors of Firefly Luciferase. Note: nearly all actives have a fitted effect of over 40% in size. The following applies: purified firefly luciferase, luminescence, 8 min; series mostly up to 57.1 µM; activity change, negative = inhibition: at the top concentration. The protocol:
To aid in the interpretation of high-throughput screening (HTS) results derived from luciferase-based assays, we used quantitative HTS, an approach that defines the concentration-response behavior of each library sample, to profile the ATP-dependent luciferase from Photinus pyralis against more than 72 000 samples. Luciferase (PKLight, Cambrex Corporation) was assayed for its ability to generate light using ATP and luciferin as substrates. The ATP concentration in the assay (10 uM) was within the linear range of enzyme activity for the assay conditions used. See following reference for further details: [1] Auld DS, Southall NT, Jadhav A, Johnson RL, Diller DJ, Simeonov A, Austin CP, Inglese J. Characterization of chemical libraries for luciferase inhibitory activity. J Med Chem. 2008 Apr 24;51(8):2372-86. Auld DS, Zhang YQ, Southall NT, Rai G, Landsman M, Maclure J, Langevin D, Thomas CJ, Austin CP, Inglese J. A Basis for Reduced Chemical Library Inhibition of Firefly Luciferase Obtained from Directed Evolution. J. Med. Chem., 2009, 52 (5), pp 1450#1458 [3] Auld DS, Thorne N, Nguyen DT, Inglese J. A specific mechanism for nonspecific activation in reporter-gene assays. ACS Chem Biol. 2008 Aug 15;3(8):463-70. Auld DS, Thorne N, Maguire WF, Inglese J. Mechanism of PTC124 activity in cell-based luciferase assays of nonsense codon suppression. Proc Natl Acad Sci U S A. 2009 Mar 3;106(9):3585-90. Inglese J, Auld DS, Jadhav A, Johnson RL, Simeonov A, Yasgar A, Zheng W, Austin CP. Quantitative high-throughput screening: a titration-based approach that efficiently identifies biological activities in large chemical libraries. Proc Natl Acad Sci U S A. 2006 Aug 1;103(31):11473-8.
Four uL of substrate mix (final concentration, 50 mM imidazole pH 7.2, 50 mM KCl, 7 mM MgCl2, 10 uM ATP, 0.01% Tween 20, 0.05% BSA) was dispensed into white 1536 well plates. Twenty-three nL of compound was delivered by a pin tool and 2 uL of luciferase detector mix (PKLight, Cambrex) was added. Following 8-minute incubation at ambient temperature, luminescence was measured by a ViewLux (Perkin Elmer) at 5 seconds exposure/plate.
In the case of `O=C1CCC(C(=O)Nc2ccc(OC(F)F)cc2)N1` (stereo not drawn), the “activity change, negative = inhibition” value is -35% (inactive). In the case of `c1ccc(COc2nsnc2N2CCOCC2)cc1`, the Potency result was “inactive”. In the case of `CCC(=O)N1c2ccc(S(=O)(=O)CCC(=O)N3CCN(c4ccccc4)CC3)cc2CC1C` (stereo not drawn), the “activity change, negative = inhibition” value is -0.787% (inactive). Regarding `OCCCN1c2ccccc2Nc2nnc(-c3ccccc3)cc21`, the Potency is 3.98 µM (active). As for `NS(=O)(=O)c1cc(Cl)c(Cl)c(S(N)(=O)=O)c1`, the “activity change, negative = inhibition” value is -1.68% [at 25.5 µM] (inactive). The same measure, in the same setting: in the case of `O=C(O)C1CCN(c2ncnc3ccc(-c4ccccc4C(F)(F)F)cc23)CC1` it was 0.203% [at 2.29 µM].

`CCOC(=O)c1sc(NC(=O)c2cc(S(=O)(=O)N3CCOCC3)ccc2C)nc1C`: the “activity change, negative = inhibition” value is 1.64% (inactive). Regarding `CC(C)Cc1cc(C(=O)Nc2cc(Br)ccc2O)no1`, the Potency is 12.6 µM (active). Regarding `COc1ccc(C(=O)Cn2nnc(-c3ccc(N4CCOCC4)cc3)n2)cc1OC`, the Potency is 10 µM (active). On to `COc1ccc(Br)c2c1C[C@H](C(=O)O)CC2`, for which the activity change, negative = inhibition was 3.64% [at 11.4 µM].

Consider `COC(=O)c1ccc(NC(=O)c2ccco2)cc1`, for which the Potency was 20 µM (active). With `CCOc1ccc(OCc2ccc(C(=O)Nc3cccc(C)n3)o2)cc1`, the “activity change, negative = inhibition” value was 2.72% (inactive). As to `C=CCn1c(SCc2nnc(-c3ccccc3)o2)nnc1C(O)c1ccccc1` (stereo not drawn), the “activity change, negative = inhibition” value was -0.126% (inactive). `COC(=O)c1cn(-c2ccccc2)nc1-c1cccnc1`: the “activity change, negative = inhibition” value is 1.75% (inactive). Still for that read-out and setting: the same measure for `Cc1occc1C(=O)N1CCCc2ccccc21`: 0.295% (inactive); for `Cc1ccc(-n2ncc3c(N4CCN(c5ccc(F)cc5)CC4)ncnc32)c(C)c1`: 0.241% (inactive).

Regarding `CN1CCN(S(=O)(=O)c2ccc(NC(=O)C3CCCO3)cc2)CC1` (stereo not drawn), the “activity change, negative = inhibition” value was 3.62% (inactive). The same measure, in the same setting: the same measure for `COc1ccc(-c2nn(-c3ccccc3)cc2C(=O)Nc2nc(CC(C)=O)ns2)cc1`: 1.9% (inactive); for `CCOc1cc2c(cc1OCC)C(C(=O)O)C(c1ccc(OC)c(O)c1)N(C)C2=O` (stereo not drawn): 6.01% (inactive); for `C[C@@H]1C[C@H]2[C@@H]3C[C@H](F)C4=CC(=O)C=C[C@@]4(C)[C@]3(F)[C@H](O)C[C@]2(C)[C@@]1(O)C(=O)CO`: 0.574% [at 25.5 µM]. `Cc1ccc2cc3cc(C(=O)N4CCCCCC4)oc3nc2c1`: the Potency was 7.94 µM (active).

In the case of `Cc1ccc2nc(-c3ccc(SCC(=O)Nc4cc(C)on4)nc3)[nH]c2c1`, the Potency is 2.51 µM (active). Take `COc1ccc(N(C(=O)c2cccnc2)S(=O)(=O)c2ccc3c(c2)n(C)c(=O)n3C)cc1`: the “activity change, negative = inhibition” value is 3.46% (inactive). On to `Cn1nnc(NC(=O)CSc2ncn[nH]2)n1`, for which the “activity change, negative = inhibition” value is -1.66% (inactive). Take `Cc1nn2c3cc(N4CCOCC4)ccc3nc2c2ccccc12`: the Potency is 2 µM (active). For `CCc1cccc2c3c([nH]c12)C(CC)(CC(=O)O)OCC3` (stereo not drawn), the “activity change, negative = inhibition” value is 0.413% [at 25.5 µM] (inactive). Turning to `CCN1C(=O)/C(=C\N2CCN(c3ccccc3)CC2)SC1=S`, the “activity change, negative = inhibition” value is 3.29% (inactive).

As for `CC(C)CNC(=O)c1cc(-c2ccc(Br)cc2)on1`, the “activity change, negative = inhibition” value was -1.15% (inactive). The same measure, in the same setting: in the case of `COc1ccc(Cc2nnnn2CC(=O)O)cc1` it was 2.34% (inactive). Regarding `CC(=O)c1nc(N2C(=O)C3CC=C(C)CC3C2=O)sc1C` (stereo not drawn), the “activity change, negative = inhibition” value is 3.83% (inactive). On the same count and under the same terms, in the case of `CCOc1ccc(C(C)C)cc1S(=O)(=O)n1nc(C)cc1C` it was 0.916% (inactive); in that of `COc1ccc2[nH]c3cc4c(=O)c5cc(OC)ccc5[nH]c4cc3c(=O)c2c1`, -0.432% [at 11.4 µM]. On the same count and under the same terms, the same measure for `CCN(C(=O)CSc1ncn[nH]1)c1cccc2ccccc12`: 3.18% (inactive); for `O=S(=O)(c1cccs1)N1CCN(Cc2ccccc2)CC1`: 0.959% (inactive). Consider `O=C(c1ccc([N+](=O)[O-])cc1)[C@@H](Br)[C@@H](Br)c1ccnc2ccccc12`, for which the activity change, negative = inhibition is -0.655% [at 11.4 µM]. Still for that read-out and setting: the same measure for `CCOC(=O)C1C(=O)NC(N2CCN(c3ccccc3)CC2)=NC1c1ccco1` (stereo not drawn): 2.05% (inactive). As to `O=C(c1cccc(C(=O)N2CCc3ccccc32)n1)N1CCc2ccccc21`, the “activity change, negative = inhibition” value was -0.0998% (inactive). For `O=C(c1ccc(F)cc1)C1CCN(CCCCc2ccccc2)CC1`, the “activity change, negative = inhibition” value is -0.998% (inactive). With `Cc1nc(-c2ccc(NC(=O)c3cccs3)cc2)cs1`, the Potency is 1.26 µM (active). For `CN(C)c1ccc(-c2nc(NCCN3CCOCC3)c3ccccc3n2)cc1`, the activity change, negative = inhibition was -10.7% [at 2.29 µM].

With `COc1ccccc1CNc1ccnc(-c2c(C)noc2C)n1`, the activity change, negative = inhibition is -0.167% [at 2.29 µM]. Same read-out and setting: in the case of `CC(c1nnc(SCC(=O)Nc2sccc2C#N)n1-c1ccc(Cl)cc1)N(C)C` (stereo not drawn) it was 1.74% (inactive).

For the compound `CCOc1ccc(-c2nnn(CC(=O)N3CCN(c4ccc(OC)cc4)CC3)n2)cc1OCC`, the “activity change, negative = inhibition” value is -0.335% (inactive).

Regarding `CC(C)CCNC(=O)C(C)N(C(=O)Cn1nnc(-c2ccc(F)cc2)n1)C1CCCC1` (stereo not drawn), the Potency entry is “inactive”. Consider `CCOc1ccc(-c2nnc(-c3ccco3)o2)cc1`, for which the Potency is 7.94 µM (active). For the compound `O=C(Nc1ccncc1)c1cc2ccccc2o1`, the Potency is 20 µM (active). On to `CN1CCN(CC(=O)Nc2sc3c(c2C#N)CCC(C(C)(C)C)C3)CC1` (stereo not drawn), for which the “activity change, negative = inhibition” value is 2.15% (inactive). The same measure, in the same setting: the same measure for `COc1cccc(-c2nc3n(n2)C(c2ccccc2Cl)C(C(N)=O)=C(C)N3)c1` (stereo not drawn): -0.456% (inactive); for `c1ccc(-c2[nH]ncc2-c2nc3ccccc3[nH]2)cc1`: -10.9% (inactive).

Regarding `CCOC(=O)C1CCN(C(c2cc3cc(C)cc(C)c3[nH]c2=O)c2nnnn2C2CCCCC2)CC1` (stereo not drawn), the “activity change, negative = inhibition” value was 3.48% (inactive). The same measure, in the same setting: in the case of `C=CCSc1nc2ccccc2[nH]1` it was -5.6% (inactive); in that of `O=C1C(c2ccccn2)=[N+]([O-])c2ccccc21`, -5.6% (inactive); in that of `CCOC(=O)N1CCC(NC(=O)c2cnn3ccccc23)CC1`, 2.3% (inactive).
